# Compound activity: PubChem, National Center for Advancing Translational Sciences (NCATS)
# NIH3T3 tox – NIH 3T3 cell cytotoxicity; NIH 3T3 viability, CellTiter-Glo ATP luminescence, 48-72 h; Potency, µM (series often up to 96.7 µM), for the others: top-dose activity change, negative = cytotoxicity, hits mostly inhibitors; actives 4.3% (n = 94,000); note: nearly all actives have a fitted effect of over 55% in size
#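 Cytotoxicity is measured as loss of cellular ATP: NIH 3T3 cells (400/well) are exposed to compound for 48 or 72 hr at 37 °C, then CellTiter-Glo luminescence is imaged after 10 min at room temperature.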
# Luciferase inh – inhibitors of firefly (Photinus pyralis) luciferase. purified P. pyralis luciferase, luminescence, biochemical. actives 2.5% (n = 76,000). P08659. Potency, µM (top dose mostly 115 µM), hits mostly inhibitors. AID 1347043; note: nearly all actives have a fitted effect of over 65% in size
# Target sequence (P08659 whole entry, looked up): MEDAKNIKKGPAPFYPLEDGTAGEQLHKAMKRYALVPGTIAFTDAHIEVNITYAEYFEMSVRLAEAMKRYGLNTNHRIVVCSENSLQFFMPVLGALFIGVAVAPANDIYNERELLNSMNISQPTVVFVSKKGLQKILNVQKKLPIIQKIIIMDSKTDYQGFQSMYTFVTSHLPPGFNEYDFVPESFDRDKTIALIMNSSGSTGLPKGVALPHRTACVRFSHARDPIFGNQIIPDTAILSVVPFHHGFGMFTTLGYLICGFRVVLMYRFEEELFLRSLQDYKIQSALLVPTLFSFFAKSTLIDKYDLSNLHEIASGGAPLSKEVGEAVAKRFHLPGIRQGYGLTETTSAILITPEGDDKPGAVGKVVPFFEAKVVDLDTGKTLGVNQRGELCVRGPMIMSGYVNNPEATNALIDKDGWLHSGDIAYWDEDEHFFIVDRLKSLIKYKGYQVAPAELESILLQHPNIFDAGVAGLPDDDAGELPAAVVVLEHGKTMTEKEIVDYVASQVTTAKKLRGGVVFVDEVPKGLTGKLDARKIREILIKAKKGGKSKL
#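 FLuc 10nM, D-luciferin 10uM, ATP 10uM, Mg acetate 10mM, Tris acetate pH 7.5, Tween/BSA; cpd qHTS; enzyme added last; CCD luminescence.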
# HEK293 tox – kills HEK 293 cells; HEK 293 viability, ATP luminescence (CellTiter-Glo), 48-72 h; Potency, µM (titrated, usually from 115 µM), inactives show top-dose activity change, negative = cytotoxicity, actives largely listed as inhibitors; actives 6.6% (n = 94,000); AID 1345083; note: nearly all actives have a fitted effect of over 60% in size
#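 qHTS cytotoxicity; HEK 293, 250 cells/well; compound pinned; 48 or 72 hr, 37 degree Celsius, 5% CO2, 95% humidity; CellTiter-Glo, 10 min RT; luminescence (ATP).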
# hNpr1 antagonist – blocks ANP-stimulated signaling of human Npr1 receptor | Potency, µM (top dose mostly 46.3 µM), for inactives: top-dose activity change, negative = inhibition, hits mostly inhibitors | HEK293 hNpr1 GloSensor cGMP, ANP-stimulated luminescence | actives 1.6% (n = 76,000); calls by dose curve; note: nearly all actives have a fitted effect of over 60% in size
#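 HEK293 cells stably expressing human Npr1 and cGMP GloSensor pGS-40F, loaded 2 h with 2% GloSensor reagent, given compound 30 min at room temperature. Luminescence read before and 20 min after 0.1 nM hNppA.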
# * marks the source's active call; other numbers are inactive results; i = inactive; ? = inconclusive; . = not tested or not shown; [ ] = remark or other dose. Sampled rows, rich in hits. Any-hit rate of the full collection: about 11%. Unless noted, calls come from the whole dose curve; as a rule, active = well fitted curve in the direction sought with a large enough effect; inconclusive = small, poorly fitted or top-dose-only effect, or another doubt; inactive = no such curve, though single readings can be large; an effect the other way counts as inactive or inconclusive. % is set by controls: 0 for no effect and ±100 for the full control effect; potency is the fitted concentration of half-maximal effect.
SMILES,NIH3T3 tox,Luciferase inh,HEK293 tox,hNpr1 antagonist
COc1cc2c(cc1OCC1CC1)NC(=O)C21CCN(C(=O)c2ccccc2)CC1,?,i,?,4%[70.6 µM]
Cc1nc(-c2cccs2)cc([C@H]2CN3CC[C@H]2C[C@@H]3COC(=O)Nc2ccc(C(C)C)cc2)n1,8.9µM*,?,5.6µM*,?
Cc1nc(-c2ccccc2)cc([C@H]2CN3CC[C@H]2C[C@@H]3CNC(=O)c2cccs2)n1,?,i,71µM*,-3%[70.6 µM]
COc1cc2c(cc1OCc1ccccc1)N(C(=O)c1cc3ccccc3[nH]1)CC21CCN(C)CC1,22µM*,i,20µM*,-1%
CC(C)CN1Cc2ccccc2-n2ccnc2C12CCN(C(=O)C(C)C)CC2,-22%,i,?,-3%
CCC(CC)c1cc([C@H]2CN3CC[C@H]2C[C@@H]3CNC(=O)c2cccs2)nc(-c2ccncc2)n1,22µM*,i,?,?
COc1cc2c(cc1OC1CCCC1)NC(=O)C21CCN(Cc2ccccc2)CC1,89µM*,i,?,-14%[70.6 µM]
COc1ccc(CNC[C@H]2C[C@@H]3CCN2C[C@@H]3c2cc(C3CCCCC3)nn2C)cc1,28µM*,i,32µM*,3%[70.6 µM]
COc1cc2c(cc1Oc1cccc(N(C)C)c1)NC(=O)C21CCN(c2ncc(F)cn2)CC1,?,i,-18%,-19%
Cc1nc(-c2ccccc2)cc([C@H]2CN3CC[C@H]2C[C@@H]3CNS(=O)(=O)Cc2ccccc2)n1,79µM*,i,79µM*,-1%
COc1cc2c(cc1OCc1ccccc1)N(C(=O)c1cccc3[nH]ccc13)CC21CCN(C)CC1,20µM*,i,?,1%
Cc1ncc2c(n1)C[C@@H]1CC[C@H]2N1C(=O)Nc1ccc2c(c1)OCCO2,4%,32µM*,i,5%
COc1cc2c(cc1OC1CCCC1)NC(=O)C21CCN(C(=O)Cc2ccccc2)CC1,89µM*,i,79µM*,?
CCCCS(=O)(=O)N1C[C@@H](c2ccc3c(c2)OCO3)[C@@H]2[C@H]1C1CCN2CC1,-24%,i,-23%,2%
COCCN1CCC(N2CCN(C(=O)Cc3cccc(F)c3)CC2)C1=O (centres undefined),3%,i,i,1%
CCO[C@H]1CN(C(=O)C2(c3ccccc3)CCNCC2)C[C@@H]1O,-21%,i,-5%,0%
Cc1ccc(C(=O)N2CCC3(CC2)c2nccn2-c2ccccc2CN3CC(C)C)cc1F,35µM*,i,35µM*,-20%
COc1ccc(-c2cc([C@H]3CN4CC[C@H]3C[C@@H]4CNS(=O)(=O)c3cccs3)n(C)n2)cc1OC,?,i,?,0%
COc1cc2c(cc1OCc1ccccc1)N([S+](=O)([O-])c1cn(C)cn1)CC21CCN(C)CC1,?,i,?,-2%
O=C(Nc1nccs1)[C@H]1CN2CCC1C[C@@H]2Cn1cc(CC2CCCCC2)nn1 (some centres undefined),-19%[174 µM],i,0%[172 µM],0%[70.6 µM]
O=C1Nc2ccccc2C12CCN(CC1CC1)CC2,1%[174 µM],.,-6%[230 µM],.
Cn1nc(-c2ccc3ccccc3c2)cc1[C@H]1CN2CC[C@H]1C[C@@H]2CNC(=O)NCc1ccccc1,18µM*,i,?,-12%
N#CC1(c2ccccc2)CCN(C(=O)c2cn(-c3ccccc3)nn2)CC1,?,i,?,6%
CC(=O)c1ccc(NC(=O)NC[C@H]2C[C@@H]3CCN2C[C@@H]3CN(C)Cc2ccccc2)cc1,89µM*,i,100µM*,1%[70.6 µM]
Cc1nc(-c2ccc(N(C)C)cc2)cc([C@H]2CN3CC[C@H]2C[C@@H]3CNCc2cccc(C#N)c2)n1,28µM*,?,25µM*,-21%
COc1cc2c(cc1OCc1ccccc1)N(C(=O)c1c[nH]c3ccccc13)CC21CCN(C)CC1,20µM*,i,22µM*,-4%
CCCSc1ncc(CN2CCC3(CCNCC3)C2)cn1,?,i,?,3%
CCC(CC)c1cc([C@H]2CN3CC[C@H]2C[C@@H]3CO)nc(-c2ccncc2)n1,112µM*,i,112µM*,-28%[70.6 µM]
